Bioassay records as filed in PubChem BioAssay.
TDP1 cell CPT = growth inhibition of DT40 Tdp1-/-;hTDP1 cells with camptothecin (screen for TDP1 inhibitors); chicken DT40 Tdp1-/-;hTDP1 cells + 20 nM CPT, ATP luminescence, 48 h; Potency, µM (titrated, usually from 46.2 µM), without a hit: at the highest dose activity change, negative = growth inhibition, most hits filed as inhibitors; hit rate 12% among 420,000; AID 686979; further: potency means the concentration at half of the fitted maximal effect; nearly all actives have a fitted effect of over 55% in size
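Cell growth measured by CellTiter-Glo luminescence after a minimum 48 h, 37 C compound exposure with 20 nM CPT in Tdp1-knockout DT40 cells stably expressing hTDP1, seeded 400/well; qHTS titration format.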
IL-1B inflam inh = inflammasome signaling inhibition, IL-1 beta readout. THP-1 LPS/ATP IL-1B secretion, AlphaLISA, 16 h; stronger effect = lower value. activity change, % at 57.5 µM. hit rate 4.7% among 360,000. AID 743279; in the data active means activity change below about -50%; inconclusive means mostly about -30% to -49%
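Secreted IL-1B measured by AlphaLISA bead assay after 16 h compound exposure of THP-1 cells; compounds (final up to 57.5 uM) added 1 h before LPS (250 ng/mL) and ATP (1.25 mM) stimulation; lower signal means less secretion.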
HT1080 IDH1KD tx = kills HT-1080 cells with IDH1 knockdown; HT-1080 IDH1 knockdown viability, ATP luminescence, 48 h; Potency, µM (titrated, usually from 46.1 µM), for inactives: top-dose activity, negative = toxicity, actives largely listed as cytotoxic; hit rate 2% among 360,000;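 further: potency means the concentration at half of the fitted maximal effect; 0% = DMSO wells and -100% = cell-free medium wells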
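Using the IDH1-knockdown HT-1080 line run in the same batch and compound series as the NT line, viability after 48 h at 37 °C was determined by CellTiter-Glo luminescence and expressed as % activity.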
HT1080-NT tox = kills 2HG-producing HT-1080-NT fibrosarcoma cells | HT-1080-NT fibrosarcoma viability, CellTiter-Glo ATP luminescence, 48 h | Potency, µM (doses to about 46.1 µM), for inactives: top-dose activity, negative = less viability, most hits filed as cytotoxic | hit rate 1.6% among 360,000 | AID 686970;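 further: NT is the 2HG producing partner of a matched IDH1 knockdown line; potency means the concentration at half of the fitted maximal effect; 0% = DMSO-treated cells and -100% = media-only wells without cells; nearly all actives have a fitted effect of over 55% in size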
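Fibrosarcoma NT cells, 750 per well in 5% FBS RPMI, were exposed to compound for 48 hours. Viability: CellTiter-Glo luminescence.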
DT40 TDP1 no CPT = qHTS for Inhibitors of human tyrosyl-DNA phosphodiesterase 1 (TDP1): qHTS in cells in absence of CPT; DT40 Tdp1-/- hTDP1 cells, no CPT, ATP luminescence, 48 h; Potency, µM (titrated, usually from 46.2 µM), for the others: top-dose activity change, negative = growth inhibition, usual class: inhibitors; hit rate 15% among 420,000; AID 686978, 2013; further: potency means the concentration at half of the fitted maximal effect; nearly all actives have a fitted effect of over 55% in size
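Luminescent ATP content (CellTiter-Glo) served as the growth readout. Knockout chicken DT40 cells expressing human TDP1 were exposed to compounds without camptothecin for a minimum 48 hr at 37 °C.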
Active calls of the source: *; ? = inconclusive; / = no result given; [ ] = another dose, or the depositor's remark. Sampled rows, rich in hits. Any-hit rate of the full collection: about 19%. Unless noted, the call rests on the fitted dose curve; in most records, active means well fitted curve in the direction sought with a large enough effect; inconclusive means small, poorly fitted or top-dose-only effect, or another doubt; inactive means no such curve, though single readings can be large; an effect the other way counts as inactive or inconclusive. Unless noted, on the % scale 0 is the no-effect control and ±100 the full control effect.

SMILES | TDP1 cell CPT | IL-1B inflam inh | HT1080 IDH1KD tx | HT1080-NT tox | DT40 TDP1 no CPT
CC1(C(=O)Nc2ccccc2Br)CCN1C(=O)Cc1ccc(Cl)cc1Cl (stereo unspecified) | 23µM* | -12 | -21% | -14% | 16µM*
Cc1cc2nnc(SCC(=O)Nc3cc(S(=O)(=O)N4CCOCC4)ccc3Cl)n2c2ccccc12 | ? | ? | -2% | 7% | 16µM*
CC(C)CNS(=O)(=O)c1cc(C(=O)O)c(Cl)cc1Cl | 4% | 6 | 14% | 13% | 4%
CCc1ccc(C(=O)C[n+]2cccc3cc(OC)ccc32)cc1 | 2.9µM* | ? | -16% | -17% | 3.3µM*
CC(C)Oc1cc(F)ccc1-c1cc(C(=O)NCCCn2ccnc2)[nH]n1 | ? | -17 | 1% | 18% | ?
CCCCCCCCOC(=O)CCc1c(C)[nH]c(=S)[nH]c1=O | ? | -11 | -9% | -4% | -13%
Cc1cc(-n2c(SCc3ccccc3F)nc3[nH]ncc3c2=O)ccc1Cl | ? | / | / | / | 16µM*
O=C(NCc1ccc(F)cc1)c1ccc(Nc2nc3ccccc3n3nnnc23)cc1 | 21µM* | / | / | / | 15µM*
COc1cc(NC(=O)c2ccccc2[N+](=O)[O-])ccc1NC(=O)c1cc2ccccc2o1 | 16µM* | ? | 2% | -4% | 8.2µM*
COc1ccccc1NC(=O)Cn1cc(C(=O)C2CC2)c2ccccc21 | -3% | -2 | 0% | -2% | -24%
COc1ccc(Cn2c(=O)[nH]c3cc(C(=O)NCCCOC(C)C)ccc3c2=O)cc1 | -14% | 16 | -1% | 0% | -26%
CCn1cc(/C=C/C(=O)Nc2ccn(Cc3c(F)c(F)cc(F)c3F)n2)cn1 | ? | 8 | -3% | -1% | 12µM*
Cc1c(Cl)cccc1NC(=O)CN1C(=O)COc2ccc(S(=O)(=O)N3CCOCC3)cc21 | -3% | / | / | / | -13%
Cc1c(N2C(=O)CSC2c2ccc([N+](=O)[O-])cc2)c(=O)n(-c2ccccc2)n1C (stereo unspecified) | ? | 6 | 26% | 16% | -7%
Oc1ccc(C=NNC(=S)Nc2ccccc2)nc1 | 5.2µM* | 97 | 4.6µM* | ? | 5.2µM*
CN1C[C@@H]2[C@@H]3C(=O)N(Cc4ccccc4)C(=O)[C@@H]3[C@](C)(C1=O)N2C(=O)c1ccc(Br)cc1 | 0% | -8 | 10% | 19% | -10%
O=C(CCS(=O)(=O)c1ccc(Cl)cc1)NCCN1C(=O)S/C(=C\c2ccccc2F)C1=O | ? | 0 | -4% | -10% | 16µM*
O=C(CSc1nc(-c2ccccc2)nc2c1CCCC2)c1ccc(Cl)cc1 | 13% | / | / | / | 0%
CCn1c(-c2ccccc2F)nc2cc(NC(C)=O)cc(C(=O)N3CCCC3c3nccs3)c21 (stereo unspecified) | 7%[9.04 µM] | / | / | / | 2%
O=C(Nc1ccc(Nc2ccccc2)cc1)c1ccccc1F | ? | -97* | -19% | -15% | ?
CC(=O)c1c(O)cc(C)n(Nc2nc(C)cc(C)n2)c1=O | 18µM* | 85 | -27% | ? | ?
CCOC(=O)C1CCCN(C(=O)COc2ccc(S(=O)(=O)N3CCOCC3)cc2)C1 (stereo unspecified) | -8% | -75* | 21% | 0% | 1%
CN(C1CCCCC1)S(=O)(=O)c1ccc(S(=O)(=O)N2CCN(C(=O)c3ccccc3F)CC2)cc1 | ? | ? | 4% | 0% | ?
O=C(CSc1nnnn1-c1ccc2c(c1)OCCO2)N1CCN(C(=O)c2ccco2)CC1 | -1% | 5 | -11% | -2% | ?
O=C(CC1N=C2c3ccccc3N=C(SCc3ccc(F)cc3)N2C1=O)NC1CCCCC1 (stereo unspecified) | ? | / | / | / | 16µM*
SMILES | TDP1 cell CPT | IL-1B inflam inh | HT1080 IDH1KD tx | HT1080-NT tox | DT40 TDP1 no CPT
COc1ccccc1N1CCN(C(=O)c2ccc(CN3CCc4ccccc4C3)cc2)CC1 | 16µM* | -14 | -16% | -6% | ?
O=C(Nc1cc(Cl)ccc1O)c1cc2n(n1)C(C(F)(F)F)CC(c1ccc3c(c1)OCO3)N2 (stereo unspecified) | 23µM* | -87* | -13%[9.24 µM] | -23% | 16µM*
COc1ccccc1C(C)Nc1nc(-c2cccnc2)nc2ccccc12 (stereo unspecified) | 18µM* | ? | ? | ? | 23µM*
O=C(Nc1cccc(-c2ccc(N3CCCCC3)nn2)c1)c1ccc(Br)o1 | 21µM* | 21 | -13% | -12% | 12µM*
COc1ccc(-c2cc(NC(C)=O)c3ncc(-c4ccccc4)n3c2)c(OC)c1 | ? | -26 | ? | -27% | -83%
CCN1C(=O)[C@H]2[C@@H](c3ccc(OC)cc3)N[C@]3(CCCN(Cc4ccc(Br)cc4)C3=O)[C@H]2C1=O | -8% | 33 | -4% | -9% | 26µM*
CCOc1ccccc1NS(=O)(=O)c1c(-c2ccc(C)cc2)csc1C(=O)OC | ? | / | / | / | 16µM*
COCCNC(=O)NC(=O)CN1CCN(C(c2ccccc2)c2ccccc2)CC1 | -63% | -2 | -1% | 1% | ?
COc1ccc(N2C(=O)CC(Sc3ncccc3C(=O)O)C2=O)cc1 (stereo unspecified) | -1% | 9 | 0% | 0% | -3%
CC(C)CNc1nc(N)c([N+](=O)[O-])c(N2CCCCCC2)n1 | ? | -13 | ? | ? | 16µM*
CC(=O)N(C)c1ccc(NC(=O)Cc2cccs2)cc1 | 4% | 24 | -1% | 1% | 3%
Cc1cc(C)c(NC(=O)Nc2ccccc2)c(Cl)c1 | 16µM* | 14 | 17% | 18% | ?
Cc1ccccc1OCC(=O)Nc1ccc2nc(SCC(=O)N3CCc4ccccc43)sc2c1 | -5% | / | / | / | -1%
Cn1c(=O)c2c(SCC(=O)N3CCN(c4ccccc4)CC3)nc(C3CC3)nc2n(C)c1=O | 13µM* | 0 | 0% | -1% | 7.3µM*
CCOC(=O)Cc1csc(N/N=C/c2ccc(Cl)cc2)n1 | 8% | -18 | 6% | 15% | -4%
CCOc1ccc(S(=O)(=O)Nc2ccc(C(=O)N3CC(C)OC(C)C3)cc2)cc1 (stereo unspecified) | ? | 8 | 0% | 4% | -22%
CSc1cc(-c2ccccc2)n(Cc2ccc(Cl)cc2Cl)c(=O)c1C#N | 18µM* | 29 | ? | 24% | 23µM*
O=C(CCN1C(=O)C2C3CC(C(Br)C3Br)C2C1=O)OCC(=O)c1ccccc1 (stereo unspecified) | ? | 6 | 27% | 12% | ?
COc1cccc(Nc2ccc(Nc3cccc(OC)c3)nn2)c1 | ? | -99* | 2% | 3% | ?
COc1cc2c(NC3CCN(C)CC3)nc(N3CCCN(C)CC3)nc2cc1OCCN(C)CCN(C)C | -8% | / | / | / | -9%
O=C(NCCN1C(=O)S/C(=C\c2ccccc2Cl)C1=O)C1=COCCO1 | 7.3µM* | -2 | -21% | -17% | 6.5µM*
